Hits are enriched below; roughly 15% of the tested compounds scored in any of these assays.
Pf growth 96h – P. falciparum growth inhibition at 96 hours | P. falciparum luciferase reporter growth, 96 h | AID 504834 | Potency, µM (top dose mostly 28.7 µM), inactives show at the top dose activity change, negative = inhibition, hits mostly inhibitors | 320,000 compounds, 6.9% hits; further: potency means the concentration at half of the fitted maximal effect; on the % scale 0 is the no-effect control and ±100 the full control effect
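Two parasite generations (96 h, 37 C, 5% CO2) of compound exposure in infected erythrocytes (0.05% parasitemia, 2% hematocrit). Luciferase-reporter P. falciparum; decreased luminescence indicates inhibited growth, aimed at apicoplast-acting delayed death.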
HCMV inh – blocks human cytomegalovirus replication; HFF cells, HCMV-luciferase reporter, 72 h; stronger effect = lower value; activity change, negative = inhibition, % at 57.5 µM; 410,000 compounds, 4.5% hits; in the data active means activity change below about -60%; inconclusive means no clear call, values can overlap the other calls; inactive means above about -39%; further: on the % scale 0 is the no-effect control and ±100 the full control effect
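Inhibition of viral replication was scored as loss of reporter luminescence in HFFs infected with HCMV-luciferase (MOI 1 PFU/cell) for 72 h; compounds tested at 2 doses, normalized to buffer and Salinomycin controls.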
Pf growth 48h – inhibits P. falciparum growth in the first generation, 48 h; AID 504832; P. falciparum luciferase growth in erythrocytes, 48 h; Potency, µM (series often up to 28.7 µM), without a hit: top-dose activity change, negative = inhibition, hits mostly inhibitors; 310,000 compounds, 5.9% hits; further: potency means the concentration at half of the fitted maximal effect; on the % scale 0 is the no-effect control and ±100 the full control effect
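First compound was added to culture medium, then infected red cells at 0.1% parasitemia and 2% hematocrit (final). After incubation at 37 C under 5% CO2, luciferase detection reagent was dispensed and light output recorded.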
SARS PLP yeast – inhibitors of SARS-CoV papain-like protease in yeast; S. cerevisiae expressing SARS-CoV PLpro, growth rescue; Potency, µM (series often up to 32.9 µM), for the others: at the top dose activity, positive = growth rescue, actives largely listed as activators; 330,000 compounds, 0.19% hits; calls by dose curve; further: potency means the concentration at half of the fitted maximal effect; 0% is about no effect; nearly all actives have a fitted effect of over 55% in size
Sm TGR inh – blocks Schistosoma mansoni thioredoxin glutathione reductase | Q962Y6 | purified TGR, DTNB reduction, TNB absorbance 405 nm | Potency, µM (top dose mostly 114 µM), inactives show at the highest dose activity change, negative = inhibition, actives largely listed as inhibitors | 360,000 compounds, 3% hits | AID 485364; further: potency means the concentration at half of the fitted maximal effect; on the % scale 0 is the no-effect control and ±100 the full control effect; nearly all actives have a fitted effect of over 60% in size
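TGR 20 nM + NADPH 100 uM (dispensed conc.), cpd preinc 15 min RT; start with NADPH (500 uM addition) then DTNB (15 mM addition). Kinetic TNB absorbance, 405 nm filter. Four-parameter Hill fit across titration.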
HCV inh – inhibitors of hepatitis C virus infection; Potency, µM (highest dose often 41.8 µM), inactives show at the highest dose activity change, negative = inhibition, usual class: inhibitors; Huh7.5.1 HCVcc-Cre infection, luciferase reporter, 44 h; 340,000 compounds, 3.4% hits; further: potency means the concentration at half of the fitted maximal effect; on the % scale 0 is the no-effect control and ±100 the full control effect
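After 44 h co-culture of compound, cells and HCVcc-Cre (~0.5 moi), substrate is added for 15 min at room temperature and luciferase measured over 15 sec. Cells were seeded at 1,000/well and pre-cultured 4 h.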
* = called active by the depositor; ? = inconclusive; . = not tested or not shown. Unless noted, the call rests on the fitted dose curve; in most records, active means well fitted curve in the direction sought with a large enough effect; inconclusive means small, poorly fitted or top-dose-only effect, or another doubt; inactive means no such curve, though single readings can be large; an effect the other way counts as inactive or inconclusive.

SMILES	Pf growth 96h	HCMV inh	Pf growth 48h	SARS PLP yeast	Sm TGR inh	HCV inh
CC(C)(C)c1cc(CN2CCCCC2)cc(C(C)(C)C)c1O	.	30	-10%	1%	45µM*	13%
COc1ccc(-n2c(/C=C/c3ccc(O)c(O)c3)nc3ccccc3c2=O)cc1	2.3µM*	?	5.2µM*	0%	-32%	?
O=C(NCCCN1CCC(Cc2ccccc2)CC1)C1CCN(S(=O)(=O)N2CCC3(CC2)OCCO3)CC1	-4%	-15	?	1%	6%	-27%
O=C(CSc1nc2ccccc2[nH]1)NCc1ccc2c(c1)OCO2	4.1µM*	-25	16%	-4%	6%	-2%
Cc1ccc(-n2cccn2)c(CN2CCCC(C(=O)c3ccc4c(c3)OCO4)C2)c1 (centres undefined)	-3%	-73*	?	0%	4%	?
Cn1c(SCC(=O)Nc2ccccc2)nnc1-c1ccc2nonc2c1	13%	2	13%	-1%	-17%	-6%
Cc1ccc(N(Cc2ccccc2)C(=O)c2ccc(C)c(S(=O)(=O)N3CCOCC3)c2)cc1	2.1µM*	?	6.6µM*	2%	-4%	32µM*
CCn1c(-c2cc(-c3ccc(C)cc3)nc3ccccc23)n[nH]c1=S	17µM*	-13	?	-3%	-3%	14%
COCCN(C(=O)CC(C)(C)C)c1nnc(-c2cccnc2)s1	67%	-13	?	7%	-8%	10%
O=C(N/N=C/c1cc(Cl)ccc1O)c1ccncc1	?	-12	2.3µM*	0%	5%	?
COc1ccccc1OCC(=O)Nc1oc(-c2ccccc2)c(-c2ccccc2)c1C#N	.	-10	14%	9%	-5%	?
COCCN1C(=O)COc2ccccc2C1C(=O)Nc1c(C)cccc1C (centres undefined)	.	9	.	.	.	.
O=C(C[n+]1cc(-c2ccc(Cl)c(Cl)c2)n2c1CCC2)N1c2ccccc2Sc2ccccc21	?	-24	2.6µM*	-28%	-5%	8%
O=C(NC1CCS(=O)(=O)C1)c1cccc(Cl)c1 (centres undefined)	37%	-13	20%	0%	0%	18%
CN1CC(=O)N/C1=N\C(=O)Nc1ccc2c(c1)N(C)C(=O)CS2	153%	51	.	9%	?	10%
Cc1nc(-c2ccc(C(=O)Nc3ccccc3F)cc2)cs1	32%	-70*	130%	-1%	0%	?
CCOC(=O)C1CCN(c2c(Nc3ccc(C)c(C)c3)c(=O)c2=O)CC1	?	-6	?	-2%	-8%	-7%
CNC(=O)c1c(NC(=O)c2ccc(S(=O)(=O)N3CCCc4ccccc43)cc2)sc2c1CCN(C)C2	?	-21	?	-2%	-7%	?
O=C(CN1C(=O)/C(=C/c2ccc(C(F)(F)F)cc2)Sc2ccccc21)NCCCN1CCOCC1	-23%	-39	0%	-1%	-9%	11µM*
COc1ccc(CCN(C)Cc2ccc(OCc3ccccc3)c(OC)c2)cc1OC	?	-8	?	2%	7%	-12%
N#C[C@@H](c1ccccc1)C1CCN(C(=O)c2ccco2)CC1	.	9	.	.	.	.
COC(=O)Cc1ccc(NC(=O)c2ccc(Br)o2)cc1	0%	-12	99%	-4%	-11%	?
CCc1ccccc1NC(=O)C1CCCN(S(=O)(=O)c2ccc3c(c2)CC(C)N3C(C)=O)C1 (centres undefined)	13µM*	-39	?	3%	19%	?
NC(=O)c1nn(CC(=O)Nc2cccc(S(=O)(=O)N3CCCCCC3)c2)c(=O)c2ccccc12	?	-23	?	3%	-14%	?
CCCCNC(=O)C1(C)CCCCN1C(=O)c1cc2ccccc2s1 (centres undefined)	.	-9	.	.	.	.
SMILES	Pf growth 96h	HCMV inh	Pf growth 48h	SARS PLP yeast	Sm TGR inh	HCV inh
C=C(CCO)C1=CCN(S(=O)C(C)(C)C)[C@@H]1CCO (some centres undefined)	.	-27	.	.	.	54%
COc1ccccc1NC(=O)CSC1=NC(=O)C(NC(C)=O)C(=O)N1 (centres undefined)	0.83µM*	50	4%	5%	-8%	-14%
Cc1cccc(NC(=O)c2ccccc2NC(=O)CCC(=O)O)c1	-3%	-79*	8%	5%	-7%	33%
CCCNC(=O)c1nn2c(C(F)(F)F)cc(-c3ccccc3)nc2c1Br	9.3µM*	-6	?	-4%	-15%	?
O=C1C(=Cc2cccc(F)c2)Cc2ccccc21	.	-10	.	.	.	.
CCCN1CCc2c(sc(NC(=O)c3ccc(S(=O)(=O)N(C)c4ccccc4)cc3)c2C(=O)NC)C1	2.6µM*	-15	3.3µM*	4%	3%	?
O=C(OCc1ccccc1)c1cn(-c2ccccc2)nc1-c1ccncc1	9.3µM*	1	?	-34%	8%	17%
O=C(CN(C(=O)CCC(=O)Nc1nccs1)c1cccc(F)c1)NCc1ccc(F)cc1	2%	-25	7%	1%	-5%	2%
CCCCc1ccc(NC(=O)C(=O)NCCN2CCN(C(=O)c3ccc([N+](=O)[O-])cc3)CC2)cc1	48%	-7	-7%	3%	10%	?
CC(=O)N/C(=C\c1ccccc1)C(=O)OC(C)C(=O)Nc1ccccc1F (centres undefined)	?	0	-27%	9%	?	-2%
CS/C(Nc1cc(Cl)ccc1Cl)=C(/C#N)C(=O)c1ccco1	5.9µM*	97	3.3µM*	-3%	-23%	-11%
CN(C)c1ccc(N=Nc2ccccc2C(=O)OCC(=O)NC2CCCC2)cc1	8.3µM*	?	-6%	-54%	-12%	-5%
COc1cc(/C=C2\C(=N)N3N=CSC3=NC2=O)ccc1OS(=O)(=O)c1ccccc1[N+](=O)[O-]	4.1µM*	-19	-12%	-1%	-30%	-5%
CN1CCN(c2ccc(S(=O)(=O)N3CCCCC3)cc2NC(=O)c2cccc([N+](=O)[O-])c2)CC1	0%	-21	-23%	1%	1%	?
CCc1ccc2oc(C(=O)Nc3cccc(Cl)c3C)cc(=O)c2c1	.	-5	.	.	-2%	.
C=CCN(C(=O)c1cccc(C(F)(F)F)c1)C1(C(=O)Nc2ccccc2)CCN(C(C)C)CC1	7.4µM*	-15	?	-1%	0%	?
COCC(C)n1c(SCc2cc(=O)n3cc(C)ccc3n2)nc2ccccc2c1=O (centres undefined)	?	-61*	?	0%	6%	?
Clc1ccc(C(c2ccc(Cl)cc2)n2cc[n+](CC(OCc3ccc(Cl)cc3Cl)c3ccc(Cl)cc3Cl)c2)cc1 (centres undefined)	?	-99*	?	.	-35%	?
Cn1c(=O)c2c(nc(N3CCc4ccccc4C3)n2Cc2ccccc2F)n(C)c1=O	-22%	8	13µM*	-17%	2%	?
